This passage reports growth results from PubChem BioAssay (NCI).

Compounds without any hit were thinned out: in the full panel of roughly 83,000, 20% have a hit.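 Single-concentration screen, 48 h exposure, 96-well plates. Endpoint: percent growth. Below 10 = active.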 A number with no mark means an inactive call. Calls of active or inactive are those of the source.

Test systems include HCT-15 colon; HT29 colon; SNB-75 CNS; SNB-19 CNS; U251 CNS; PC-3 prostate; SK-MEL-5 melanoma; UACC-62 melanoma; LOX IMVI melanoma; SK-MEL-28 melanoma; SK-MEL-2 melanoma; EKVX NSCLC; SN12C renal; UO-31 renal; TK-10 renal; ACHN renal; CAKI-1 renal; CCRF-CEM leukemia; MOLT-4 leukemia.
Common to all, as to assay: NCI-60 one-dose screen, 48 h (100 = growth as untreated, 0 = no growth, -100 = all killed)
Holding throughout (details): 10 µM unless noted

Consider `O=C(NCCc1ccccc1)Nc1ccc2cc3ccc(NC(=O)NCCc4ccccc4)cc3nc2c1`, for which the growth in the assay on HCT-15 colon is 97.1%; in the assay with HT29 colon, 31.4%; in the assay with SNB-75 CNS it was 17.1%; with SNB-19 CNS, -31.8% (active); in the assay on U251 CNS, -26.4% (active); with PC-3 prostate it was 19.3%. The growth in the assay on SK-MEL-5 melanoma is 60.9%; in the assay on UACC-62 melanoma it was -51.2% (active); in the assay with LOX IMVI melanoma, -79.8% (active); in the assay on SK-MEL-28 melanoma it was -29.4% (active); in the assay with SK-MEL-2 melanoma it was 0.339% (active); in the assay with EKVX NSCLC it was 71.9%. For the same compound, the growth was -40.1% (active) in the assay with SN12C renal; 89.9% in the assay on UO-31 renal; 99.2% in the assay on TK-10 renal; 100% with ACHN renal; 86.6% in the assay on CAKI-1 renal; 0.959% (active) in the assay with CCRF-CEM leukemia. For the same compound, in the assay on MOLT-4 leukemia, the growth was -46.4% (active).

Turning to `O=C(C1CCC1)N1N=C(c2ccc(-n3ccc(C(F)(F)F)n3)cc2)CC1c1ccc[nH]1` (configuration not stated), the growth in the assay with HCT-15 colon was 85.6%; in the assay on HT29 colon, 89.8%; in the assay on SNB-75 CNS, 101%; in the assay on SNB-19 CNS, 95.9%; with U251 CNS, 82.2%; in the assay on PC-3 prostate, 76.5%. The growth is 100% in the assay on SK-MEL-5 melanoma; 90.5% in the assay with UACC-62 melanoma; 92.8% with LOX IMVI melanoma; 104% with SK-MEL-28 melanoma; 101% with SK-MEL-2 melanoma; 90.4% in the assay with EKVX NSCLC. Further, the growth in the assay on SN12C renal is 98.3%; in the assay on UO-31 renal, 94.4%; with TK-10 renal it was 89.1%; in the assay on ACHN renal, 102%; in the assay with CAKI-1 renal, 91.5%; with CCRF-CEM leukemia, 89.9%. The growth with MOLT-4 leukemia is 74.8%.

Take `COc1cc2oc(-c3cccc(C(=O)Nc4ccc5c(c4)OCO5)c3)cc(=O)c2c(O)c1OC`: the growth in the assay on HCT-15 colon was 93.6%; in the assay on HT29 colon it was 76.3%; in the assay with SNB-75 CNS it was 84.6%; with SNB-19 CNS, 72.1%; in the assay with U251 CNS, 55.8%; in the assay on PC-3 prostate, 72.3%. The growth with SK-MEL-5 melanoma was 84%; in the assay with UACC-62 melanoma it was 81.4%; in the assay on LOX IMVI melanoma it was 88.2%; in the assay on SK-MEL-28 melanoma, 89.8%; in the assay on SK-MEL-2 melanoma it was 89.9%; with EKVX NSCLC it was 87%. Besides, the growth with SN12C renal was 68.7%; in the assay with UO-31 renal, 82.1%; in the assay on TK-10 renal it was 98.6%; with ACHN renal, 75.3%; with CAKI-1 renal, 76.9%; with CCRF-CEM leukemia, 97.2%. Moreover, in the assay on MOLT-4 leukemia, the growth was 101%.

On to `N#CC1=C(/N=C/c2ccccc2)Oc2c(ccc3ccccc23)C1c1ccc([N+](=O)[O-])cc1` (configuration not stated), for which the growth in the assay with HCT-15 colon is 91.4%; in the assay on HT29 colon it was 102%; in the assay on SNB-75 CNS, 60.4%; in the assay with SNB-19 CNS, 94.9%; in the assay on U251 CNS, 97.4%; with PC-3 prostate it was 78.7%. For the same compound, the growth in the assay with SK-MEL-5 melanoma is 86.9%; with UACC-62 melanoma, 87.2%; in the assay with LOX IMVI melanoma, 90.4%; in the assay with SK-MEL-28 melanoma it was 118%; with SK-MEL-2 melanoma it was 90.8%; in the assay with EKVX NSCLC it was 70.7%. Further, the growth is 93.5% in the assay with SN12C renal; 59.5% in the assay on UO-31 renal; 166% in the assay on TK-10 renal; 87.9% in the assay on ACHN renal; 70.1% in the assay on CAKI-1 renal; 94.5% in the assay with CCRF-CEM leukemia. The growth in the assay with MOLT-4 leukemia was 94.4%.

As to `COc1cc(/C=C\C(=O)O)ccc1OCc1ccccc1`, the growth in the assay on HCT-15 colon is 107%; with HT29 colon, 105%; in the assay with SNB-75 CNS it was 103%; in the assay with SNB-19 CNS, 99.2%; in the assay with U251 CNS, 84.9%; with PC-3 prostate, 92.8%. In addition, the growth with SK-MEL-5 melanoma was 94.2%; in the assay with UACC-62 melanoma, 93.2%; with LOX IMVI melanoma, 95.7%; in the assay with SK-MEL-28 melanoma, 110%; with SK-MEL-2 melanoma, 93.5%; with EKVX NSCLC it was 115%. For the same compound, the growth with SN12C renal was 95%; in the assay on UO-31 renal, 81.4%; with TK-10 renal, 101%; in the assay on ACHN renal it was 102%; in the assay with CAKI-1 renal, 99.4%; with CCRF-CEM leukemia, 98.3%. Further, the growth with MOLT-4 leukemia is 96.3%.

For the compound `Nc1c(C(=O)Nc2cccc3cnccc23)sc2nc3c(cc12)C(=O)CCC3`, the growth in the assay with HCT-15 colon is 70.9%; with HT29 colon, 79.9%; in the assay with SNB-75 CNS, 88.5%; in the assay on SNB-19 CNS, 66.6%; in the assay with U251 CNS, 95.7%; in the assay on PC-3 prostate, 75.9%. Further, the growth is 47.6% in the assay on SK-MEL-5 melanoma; 43.1% with UACC-62 melanoma; 91.6% in the assay on LOX IMVI melanoma; 85.1% in the assay on SK-MEL-28 melanoma; 77.2% in the assay on SK-MEL-2 melanoma; 91.6% in the assay with EKVX NSCLC. In addition, the growth in the assay with SN12C renal is 89.2%; in the assay on UO-31 renal, 81.8%; in the assay with TK-10 renal, 104%; in the assay on ACHN renal, 101%; in the assay with CAKI-1 renal it was 77.8%; with CCRF-CEM leukemia, 64.6%. Moreover, the growth in the assay with MOLT-4 leukemia was 102%.

With `CCN(CC)CCCC(C)Nc1cc(O)cc2cccnc12` (configuration not stated), the growth in the assay with HCT-15 colon was 102%; in the assay on HT29 colon it was 44.4%; with SNB-75 CNS it was 74.9%; in the assay with SNB-19 CNS it was 93.8%; in the assay with U251 CNS, 88.2%; with PC-3 prostate it was 86.8%. Moreover, the growth in the assay on SK-MEL-5 melanoma is 116%; with UACC-62 melanoma it was 94.4%; with LOX IMVI melanoma it was 88.7%; with SK-MEL-28 melanoma, 122%; in the assay on SK-MEL-2 melanoma, 135%; with EKVX NSCLC it was 106%. Further, the growth with SN12C renal was 85.7%; in the assay on UO-31 renal it was 83.4%; in the assay on TK-10 renal, 122%; with ACHN renal it was 102%; with CAKI-1 renal, 109%; with CCRF-CEM leukemia, 108%. In the assay on MOLT-4 leukemia, the growth was 112%.

On to `COc1ccc(NC(N)=NCCCOc2ccc(F)cc2)cc1`, for which the growth with HCT-15 colon was 92.2%; with HT29 colon, 36.6%; in the assay on SNB-75 CNS it was 81.9%; in the assay with SNB-19 CNS it was 81.5%; with U251 CNS it was 85.7%; in the assay on PC-3 prostate, 66.8%. The growth was 28% with SK-MEL-5 melanoma; 87.8% in the assay with UACC-62 melanoma; 89.8% with LOX IMVI melanoma; 88.5% in the assay on SK-MEL-28 melanoma; 93.7% in the assay with SK-MEL-2 melanoma; 69% in the assay on EKVX NSCLC. Further, the growth with SN12C renal was 80.5%; in the assay with UO-31 renal, 86.7%; with TK-10 renal it was 87.3%; with ACHN renal, 89.3%; in the assay with CAKI-1 renal, 94%; in the assay with CCRF-CEM leukemia it was 82.9%. Moreover, the growth with MOLT-4 leukemia was 61%.
